# This is a sample that favours compounds with a hit; in the whole collection about 6.7% have one here.
# C diff growth – inhibitors of Clostridium difficile growth; growth activity, negative = inhibition, % at 16 µg/mL (by protocol); 0.25% of 86,000 active; Clostridium difficile clinical isolate growth, OD600, 24 h; hits give low values;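 active means mean growth activity at or below -80% and every replicate also at or below -80%; inconclusive means mean at or below -80% but some replicate above -80%; inactive means mean growth activity above -80%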;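 further: 0% = DMSO wells and -100% = levofloxacin 16 µg/mL wells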
# Pf Dd2 growth – blocks growth of Plasmodium falciparum Dd2 parasites. P. falciparum Dd2 growth, SYBR Green, 72 h; hits give low values. activity change, % at 10 µM. 2.3% of 94,000 active. AID 1159554; in the data active means activity change below about -80%; inconclusive means no clear call, values can overlap the other calls
# T cruzi growth-1 – blocks T. cruzi growth in NIH3T3 culture; T. cruzi beta-gal in NIH3T3, GalScreen luminescence, 90 h; inhibition, % at 8.34 µM; 5.9% of 77,000 active;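 active means mean inhibition above about 93%, with at least 55% of replicates each passing it, limit read from the data, passing the limit was not always enough; inconclusive means only one of those two conditions holds; inactive means neither condition holds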
# T cruzi growth-2 – inhibitors of T. cruzi proliferation; 72% of 5,600 active; T. cruzi beta-gal in NIH3T3, GalScreen luminescence, 90 h; inhibition, % at 8.35 µM; shares compounds with T cruzi growth-1; AID 651739;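 active means mean replicate inhibition above about 95% and at least 55% of replicates individually reaching it, limit read from the data; inconclusive means only one of the two criteria is met; inactive means neither criterion is met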
# T cruzi growth-3 – blocks T. cruzi growth in NIH3T3 host cells; shares compounds with T cruzi growth-1; T. cruzi beta-gal in NIH3T3, GalScreen luminescence, 90 h; inhibition, % at 2.09 µM; 21% of 5,600 active;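 active means mean inhibition above about 95%, with at least 55% of replicates also reaching it, limit read from the data; inconclusive means meets just one of the two conditions; inactive means meets neither condition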;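 further: plate controls were neutral control median for no effect and positive control median for full effect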
# NIH3T3 tox – NIH/3T3 (mouse) viability loss. 14% of 5,600 active. shares compounds with T cruzi growth-1. NIH/3T3 viability, CellTiter-Glo ATP luminescence, 90 h. cytotoxicity (signal decrease), % at 8.35 µM. AID 651742;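 active means mean signal decrease across replicates above about 35% based on untreated-well scatter, with enough replicates individually passing, limit read from the data; inconclusive means no rule stated though some were filed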;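 further: 0% = median of neutral control wells and 100% = median of positive control wells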
# 3T3 cytotox 2 – kills mouse NIH/3T3 fibroblasts | NIH/3T3 viability, CellTiter-Glo ATP luminescence, 90 h | shares compounds with T cruzi growth-1 | 56% of 5,600 active | inhibition, % at 24.9 µM | AID 651744;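 active means mean loss of cell viability signal at or above a set limit, and enough replicates individually reaching it; inconclusive means meets only the mean limit or only the replicate share; inactive means meets neither condition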;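 further: 0% = median of neutral control wells and 100% = median of positive control wells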
# * marks the source's active call; other numbers are inactive results; ? = inconclusive; nt = no result given.
SMILES,C diff growth,Pf Dd2 growth,T cruzi growth-1,T cruzi growth-2,T cruzi growth-3,NIH3T3 tox,3T3 cytotox 2
C[C@@H]1CCCCO[C@@H](CN(C)C(=O)Nc2ccc3c(c2)OCO3)[C@@H](C)CN([C@H](C)CO)C(=O)c2cc(NC(=O)NC3CCCCC3)ccc2O1,-0.5,-12.8,-57.1,nt,nt,nt,nt
CCC(=O)NC[C@H]1[C@H](c2ccc(C3=CCCC3)cc2)[C@@H](CO)N1C(C)=O,4.7,-6.1,76.4,nt,nt,nt,nt
N#Cc1ccc(-c2ccc([C@H]3[C@@H](CO)N4CCCCN(S(=O)(=O)c5ccccc5)C[C@@H]34)cc2)cc1,10.3,-22.2,95.5*,106.5*,38.2,-12.4,11.4
O=S(=O)(c1ccccc1)N1CCCCN2[C@H](CO)[C@H](c3ccc(C#Cc4cccnc4)cc3)[C@H]2C1,8.7,-54.3,109.0*,114.4*,72.0,19.7,62.9*
CC(C)CC#Cc1ccc2c(c1)O[C@@H](CN(C)C(=O)C1CCC1)[C@@H](C)CN([C@@H](C)CO)S2(=O)=O,9.4,-51.4,105.0*,103.8*,73.7,-19.3,96.1*
CN(C)CC(=O)Nc1ccc2c(c1)[C@@H]1C[C@@H](CC(=O)N3CCOCC3)O[C@@H](CO)[C@@H]1O2,0.3,17.9,35.4,nt,nt,nt,nt
O=C(C[C@@H]1C[C@H]2c3cc(NC(=O)c4ccc5c(c4)OCO5)ccc3O[C@H]2[C@@H](CO)O1)NCc1ccc(Oc2ccccc2)cc1,-2.8,4.4,120.2*,74.8,5.5,44.7*,93.9*
COc1cccc(S(=O)(=O)N(C)C[C@@H]2Oc3cc(Br)ccc3S(=O)(=O)N([C@@H](C)CO)C[C@@H]2C)c1,7.4,-56.3,nt,nt,nt,nt,nt
COc1ccc2c3c([nH]c2c1)[C@@H](CO)N(CC1CCOCC1)CC31CN(CC2CCOCC2)C1,1.4,-37.6,nt,nt,nt,nt,nt
C[C@@H]1CN([C@H](C)CO)C(=O)c2cc(C#CC3CCCC3)cnc2O[C@H]1CN(C)C(=O)Nc1ccccc1,-5.8,-29.4,99.2*,104.0*,42.9,-5.8,2.3
C/C=C/c1ccc2c(c1)O[C@@H](CN(C)C(=O)c1ccc3c(c1)OCO3)[C@@H](C)CN([C@@H](C)CO)S2(=O)=O,2.8,-25.3,27.8,nt,nt,nt,nt
CN(C)CC(=O)N1[C@H](CO)[C@H](c2ccc(C#CC3CCCC3)cc2)[C@@H]1C#N,5.6,-41.0,95.9*,101.5*,107.2*,12.3,8.7
O=C(Nc1cccc(F)c1)N1CC(=O)N2[C@H](C1)[C@H](c1ccc(-c3ccccc3)cc1)[C@@H]2CO,3.4,18.6,nt,nt,nt,nt,nt
C[C@@H]1CCCCO[C@@H](CN(C)CC2CC2)[C@@H](C)CN([C@H](C)CO)C(=O)c2cc(NC(=O)CCCCCC(=O)Nc3ccccc3N)ccc2O1,-1.7,-78.0,nt,nt,nt,nt,nt
O=C(Nc1cccc(F)c1)N1C[C@H]2[C@@H](c3ccccc31)[C@@H](CO)N2C(=O)c1ccccn1,1.4,1.4,-2.8,nt,nt,nt,nt
CN(C)CC(=O)N1[C@H](C#N)[C@@H](c2ccc(C#CC3CC3)cc2)[C@H]1CO,6.5,22.9,15.8,nt,nt,nt,nt
CCCN1[C@H](C(=O)OC)[C@@H](CO)[C@@H]2Cn3c(ccc(-c4cccnc4)c3=O)[C@@H]21,-7.2,-4.2,nt,nt,nt,nt,nt
C[C@@H]1CN([C@@H](C)CO)C(=O)c2cc(C#CC3CCCC3)cnc2O[C@@H]1CN(C)C(=O)Nc1ccccc1,12.0,-9.5,63.2,nt,nt,nt,nt
CCN1[C@@H]2c3ccc(C4=CCCC4)c(=O)n3C[C@H]1[C@H](CO)[C@H]2C(=O)NCc1ccccn1,-2.1,9.0,75.2,nt,nt,nt,nt
C[C@@H]1CN([C@@H](C)CO)C(=O)Cc2cc(NS(=O)(=O)c3ccc(Cl)cc3)ccc2O[C@H]1CN(C)C(=O)Nc1ccc2c(c1)OCO2,nt,-24.6,41.2,nt,nt,nt,nt
C[C@H](CO)N1C[C@H](C)[C@@H](CN(C)C(=O)Nc2ccccc2F)Oc2ncc(/C=C/c3ccccc3)cc2C1=O,-13.8,-79.8,118.2*,112.1*,55.5,16.3,17.0
CN1c2ccc(-c3cccc(C#N)c3)cc2[C@H]2[C@H](CCN2C(=O)CN2CCOCC2)[C@H]1CO,-9.0,-26.1,?,107.9*,9.2,2.0,15.8
C[C@H](CO)N1C[C@H](C)[C@@H](CN(C)Cc2ccncc2)Oc2cc(C#C[C@@H](C)O)ccc2S1(=O)=O,2.5,-27.1,75.0,nt,nt,nt,nt
C/C=C/c1cnc2c(c1)C(=O)N([C@@H](C)CO)C[C@H](C)[C@H](CN(C)Cc1ccc(F)cc1)O2,5.2,5.6,114.3*,74.7,17.7,22.6,47.7*
COc1ccc(S(=O)(=O)N2CC[C@@H]3[C@H]2c2cc(-c4cccc(C#N)c4)ccc2N[C@@H]3CO)cc1,-1.6,4.9,36.1,nt,nt,nt,nt
SMILES,C diff growth,Pf Dd2 growth,T cruzi growth-1,T cruzi growth-2,T cruzi growth-3,NIH3T3 tox,3T3 cytotox 2
O=C(CN1CCOCC1)N1CC[C@H]2[C@H](CO)Nc3ccc(-c4ccc(F)cc4)cc3[C@H]21,3.2,-24.8,85.8,nt,nt,nt,nt
N#C[C@H]1[C@H](c2ccc(-c3ccc(F)cc3)cc2)[C@H](CO)N1C(=O)Cc1ccccc1,15.9,-16.1,87.7,nt,nt,nt,nt
C[C@H]1CN([C@@H](C)CO)C(=O)c2cccc(NC(=O)CCCCCC(=O)Nc3ccccc3N)c2O[C@H]1CN(C)S(=O)(=O)c1ccccc1,-7.4,-34.0,nt,nt,nt,nt,nt
Cc1ccc(-c2ccc3c(c2)O[C@H](CN(C)S(C)(=O)=O)[C@@H](C)CN([C@H](C)CO)S3(=O)=O)cc1,-15.3,-2.5,55.0,nt,nt,nt,nt
COc1ccc(NC(=O)N(C)C[C@@H]2OCc3ccccc3-c3c(n(C)c4ccccc34)C(=O)N([C@@H](C)CO)C[C@@H]2C)cc1,nt,-67.4,25.5,nt,nt,nt,nt
N#C[C@H]1[C@H](c2ccc(C#Cc3ccc(F)cc3)cc2)[C@H](CO)N1C(=O)C1CCCC1,-1.6,-42.5,103.8*,100.5*,71.0,-7.7,81.7*
O=C(C[C@@H]1C=C[C@H](NC(=O)Cc2ccccn2)[C@H](CO)O1)NCCc1ccccc1,-2.3,24.8,nt,nt,nt,nt,nt
COc1ccc(S(=O)(=O)Nc2ccc3c(c2)C(=O)N([C@H](C)CO)C[C@H](C)[C@@H](CN(C)S(=O)(=O)c2ccc(OC)cc2)OCCCC[C@@H](C)O3)cc1,-5.2,-20.2,52.8,nt,nt,nt,nt
C[C@H]1CN([C@@H](C)CO)S(=O)(=O)c2ccc(C#CCN(C)C)cc2O[C@@H]1CN(C)Cc1cccnc1,-0.9,-42.1,103.8*,110.4*,107.6*,8.3,14.8
CCCNC(=O)Nc1ccc2c(c1)C(=O)N(C)[C@@H]1CC[C@@H](CC(=O)O)O[C@@H]1CO2,-2.1,-14.3,-1.3,nt,nt,nt,nt

# Source: PubChem (Broad Institute)
